Ecoli rRNA inh = inhibits bacterial ribosomal RNA function over humanized ribosomes; E. coli WT GFP vs humanized-ribosome RFP mutants, fluorescence, 24 h; active compounds read low; DMSO median 0, no signal -100; GFP signal change (wild-type ribosome), % (no concentration beside the values); 1.6% of 350,000 active;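 active means significant combined selectivity score with lowered wild-type GFP, culture density cut under 30%, mutant RFP and density less affected; inactive means any of these conditions unmet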
Wnt act = activates Wnt/beta-catenin signaling in a reporter cell assay; activator, plate reader; AID 743398; activation, % at 9.35 µM; 1.2% of 300,000 active; in the data active means activation above about 30%, passing the limit was not always enough; inconclusive means no clear call, values can overlap the other calls;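 further: 0% = neutral control wells and 100% = positive control wells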
esBAF inh = SWI/SNF esBAF complex inhibition; mouse ES cells, Bmi1-luciferase knock-in reporter, 24 h; 100% = twice the neutral-well signal; reporter increase, % at 12.5 µM; 2% of 350,000 active; AID 602393; in the data active means activation above about 40%; inconclusive means no clear call, values can overlap the other calls;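 further: 0% = median of the plate's neutral control wells and 100% = double that signal; a rise in the Bmi1 reporter signal indicates esBAF inhibition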
AF4-AF9 inh = MLL-AF4/AF9 protein interaction inhibition | AlphaScreen, biotin-AF4 peptide binding to FLAG-AF9 | inhibition, % at 10 µM | 0.47% of 350,000 active | AID 651704;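 active means every replicate reaching a set inhibition limit, whatever the replicate mean, cut at about 25% in these data; inconclusive means mean inhibition reaches that limit but some replicates miss it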;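 further: 0% = plate neutral control median and 100% = total signal loss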
MITF act = increases MITF-driven TRPM1 promoter luciferase signal | 0.75% of 300,000 active | AID 588334 | SK-MEL-5 TRPM1-promoter luciferase, 24 h; % of positive control, neutral wells = 0 | activation, % at 12.5 µM;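 active means mean activation of at least 80% with every replicate also reaching 80%; inconclusive means mean reaches 80% but some replicate falls short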;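 further: 0% = neutral control wells and 100% = parthenolide positive control wells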
An asterisk follows results filed as active; ? = inconclusive; · = no result shown. Shown are actives, neighbours in structure and some others; about 3.7% of the full set was active somewhere.

SMILES	Ecoli rRNA inh	Wnt act	esBAF inh	AF4-AF9 inh	MITF act
O=C(Nc1ccccn1)c1cc2ccccc2o1	·	·	-67	·	-62
COc1ccc(CNS(=O)(=O)c2ccc3c(c2)NC(=O)C(C)S3)cc1 (stereo not given)	-19*	0	-10	3	1
O=C(Cc1ccncc1)Nc1ccc2c(c1)[C@H]1C[C@H](CC(=O)N3CCc4ccccc4C3)O[C@H](CO)[C@H]1O2	2	·	0	25*	·
Cc1ccc(OCC(=O)Nc2ccc(C)c(F)c2)c([N+](=O)[O-])n1	-9	-3	56*	0	114*
O=C(C[C@@H]1CC[C@H]2[C@@H](COC[C@H](O)CN2C(=O)Nc2cc(Cl)cc(Cl)c2)O1)N1CCOCC1	-28*	·	-1	-4	·
N#CC1=C(N)Nc2nc3ccccc3n2C1c1ccc(F)cc1 (stereo not given)	·	·	·	·	-1
CCOc1ccc(S(=O)(=O)Nc2ccc(C(=O)NNC(=O)c3ccncc3)cc2)cc1	-11	1	·	-5	0
C=CCNC(=O)COc1ccccc1C#N	18	1	·	0	-1
Cc1nc2c(-c3ccccc3)c(C)nn2c(N)c1-c1ccccc1	·	·	·	·	86*
CC1CC(=O)N(c2ccc(NCCc3ccc(O)cc3)c([N+](=O)[O-])c2)C1=O (stereo not given)	-22*	-1	13	13	-6
Cc1ccc(S(=O)(=O)N(CC(=O)NCc2ccco2)C2CCCCC2)cc1	-28*	1	-2	3	12
O=C1C=C(c2ccc3c(c2)OCO3)C[C@@H](c2ccc3c(c2)OCO3)C1	5	-1	-2	0	21
Cc1nc2ccc(NC(=O)c3sccc3C)cc2s1	·	12	46*	·	44
COc1ccccc1C(=O)Nc1ccc2c(c1)C(=O)N(C)C[C@H](OC)[C@@H](C)CN(CC1CC1)[C@H](C)CO2	-3	·	2	1	·
O=C(CSc1ccc(-c2cccs2)nn1)N1CCCCCC1	·	·	50*	·	-7
O=C(CN1CCN(C(=O)c2ccco2)CC1)Nc1ccc(Br)cc1	-4	-3	7	-2	3
Cc1ccc(C2(c3ccccc3)NC(=O)N(CC(=O)NC3(C#N)CCCC3)C2=O)cc1C (stereo not given)	-28*	-4	4	1	0
C[C@@H]1CN([C@H](C)CO)C(=O)c2cccc(NC(=O)Nc3cccc4ccccc34)c2O[C@@H]1CN(C)C(=O)Nc1ccccc1	-2	·	8	-2	·
Cc1[nH]c2ccccc2c1/C=N/Nc1ccc([N+](=O)[O-])cc1	2	0	·	11	21
O=C(CSc1nc2c(cnn2-c2ccccc2)c(=O)[nH]1)NC1CCS(=O)(=O)C1 (stereo not given)	10	-12	·	1	24
CN1CCN(c2ccc(-c3cc(NC=O)c4ncc(-c5ccc(F)cc5)n4c3)cc2)CC1	3	-3	-1	38*	·
COc1ccc(-c2c(C(=O)O)c(-c3ccccc3)cn2C)cc1	8	5	15	-4	18
COC(=O)c1[nH]c2c(c1C)C(=O)CC(c1cccs1)C2 (stereo not given)	·	·	·	·	-1
COc1cc(NC(=O)CCCOc2ccc(Cl)cc2Cl)c(C(=O)O)cc1OC	-31*	3	1	-12	-7
CCCC(NC(=O)CCc1c(C)c2cc3c(-c4ccccc4)coc3cc2oc1=O)C(=O)O (stereo not given)	-34*	-2	-19	0	-22
SMILES	Ecoli rRNA inh	Wnt act	esBAF inh	AF4-AF9 inh	MITF act
O=C(CSc1nnc(-c2ccncc2)o1)Nc1cc(F)ccc1F	12	33*	32	0	59
O=C(N/N=C/C(Br)=C/c1ccccc1)C(O)c1ccccc1 (stereo not given)	-27*	11	·	7	·
C[C@@H]1CN([C@@H](C)CO)C(=O)Cc2cc(NC(=O)Cc3cn(C)c4ccccc34)ccc2O[C@H]1CN(C)S(C)(=O)=O	2	·	-5	0	·
COC(=O)c1ccc(CN2C(=O)NC3(CCC(C)CC3)C2=O)cc1 (stereo not given)	5	5	44*	-2	48
Cc1nc(N2CCOCC2)nc(Oc2ccccc2)c1[N+](=O)[O-]	-43*	3	·	·	-4
CC(=O)c1c(N)[nH]c(-c2ccccc2)nc1=S	·	·	14	·	·
Nc1nc(-c2ccc(-c3ccccc3)cc2)cs1	-25*	16	59*	2	64
Cc1[nH]n(-c2ccccc2)c(=O)c1N=Nc1ccc2c(c1)OCO2	5	50*	64*	-13	49
CCOC(=O)c1c(C)[nH]c(C)c1C(=O)CSc1nnnn1-c1ccccc1	·	3	1	·	4

Screening results: PubChem, Broad Institute
